# Laboratory results taken from the supplement of paper PMC8728848.
# Many of the other results were omitted from the sample, so the strongest signals are more common in it than they were.
# Key:
# Experiment in all cases: glycan array binding signal (z-score within array); higher = stronger binding
# Fuc(a1-2)Gal(b1-3)GlcNAc = conditions: glycan notation: IUPAC condensed, linker removed
# How it was run: (§1)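 Columns mapping to the same glycan were averaged after glycan names were converted to IUPAC-condensed notation. The data come from 3228 arrays in the Consortium for Functional Glycomics database, limited to those with an available protein sequence. Binding is reported as a within-array Z-score averaged across arrays of one protein sequence and across linkers.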
# [1] = tested on: Fuc(a1-2)Gal(b1-3)[Fuc(a1-4)]GlcNAc(b1-2)Man(a1-3)[Fuc(a1-2)Gal(b1-3)[Fuc(a1-4)]GlcNAc(b1-2)Man(a1-6)]Man(b1-4)GlcNAc(b1-4)GlcNAc; conditions: glycan notation: IUPAC condensed, linker removed
# How it was run: as §1
# [2] = tested on: Fuc(a1-2)Gal(b1-4)GlcNAc(b1-3)GalNAc; conditions: glycan notation: IUPAC condensed, linker removed
# How it was run: as §1
# [3] = tested on: Fuc(a1-2)Gal(b1-3)GlcNAc(b1-3)[Neu5Ac(a2-6)Gal(b1-4)GlcNAc(b1-6)]Gal(b1-4)Glc; conditions: glycan notation: IUPAC condensed, linker removed
# How it was run: as §1
# [4] = tested on: Fuc(a1-2)Gal(b1-3)[Fuc(a1-4)]GlcNAc(b1-3)[Gal(b1-4)GlcNAc(b1-6)]Gal(b1-4)Glc; conditions: glycan notation: IUPAC condensed, linker removed
# How it was run: as §1
# [5] = tested on: Fuc(a1-2)Gal(b1-3)[Fuc(a1-4)]GlcNAc; conditions: glycan notation: IUPAC condensed, linker removed
# How it was run: as §1
# [6] = tested on: Fuc(a1-2)Gal(b1-4)GlcNAc(b1-2)Man(a1-3)[Fuc(a1-2)Gal(b1-4)GlcNAc(b1-2)Man(a1-6)]Man(b1-4)GlcNAc(b1-4)GlcNAc; conditions: glycan notation: IUPAC condensed, linker removed
# How it was run: as §1
# [7] = tested on: Fuc(a1-2)Gal(b1-4)GlcNAc(b1-3)Gal(b1-4)GlcNAc(b1-2)Man(a1-3)[Fuc(a1-2)Gal(b1-4)GlcNAc(b1-3)Gal(b1-4)GlcNAc(b1-2)Man(a1-6)]Man(b1-4)GlcNAc(b1-4)GlcNAc; conditions: glycan notation: IUPAC condensed, linker removed
# How it was run: as §1
# [8] = tested on: Fuc(a1-2)Gal(b1-4)GlcNAc(b1-2)[Fuc(a1-2)Gal(b1-4)GlcNAc(b1-4)]Man(a1-3)[Fuc(a1-2)Gal(b1-4)GlcNAc(b1-2)Man(a1-6)]Man(b1-4)GlcNAc(b1-4)GlcNAc; conditions: glycan notation: IUPAC condensed, linker removed
# How it was run: as §1
# Fuc(a1-2)Gal(b1-4)GlcNAc = conditions: glycan notation: IUPAC condensed, linker removed
# How it was run: as §1
# Fuc(a1-2)Gal(b1-4)Glc6S = conditions: glycan notation: IUPAC condensed, linker removed
# How it was run: as §1
# [9] = tested on: Fuc(a1-2)Gal(b1-3)[Fuc(a1-4)]GlcNAc(b1-2)Man(a1-6)[Fuc(a1-2)Gal(b1-3)[Fuc(a1-4)]GlcNAc(b1-2)Man(a1-3)]Man(b1-4)GlcNAc(b1-4)[Fuc(a1-6)]GlcNAc; conditions: glycan notation: IUPAC condensed, linker removed
# How it was run: as §1
# [10] = tested on: Fuc(a1-2)Gal(b1-4)GlcNAc(b1-3)[Fuc(a1-2)Gal(b1-4)GlcNAc(b1-6)]GalNAc; conditions: glycan notation: IUPAC condensed, linker removed
# How it was run: as §1
# [11] = tested on: Fuc(a1-2)Gal(b1-3)[Fuc(a1-4)]GlcNAc(b1-2)Man(a1-3)[Fuc(a1-2)Gal(b1-3)[Fuc(a1-4)]GlcNAc(b1-2)Man(a1-3)]Man(b1-4)GlcNAc(b1-4)GlcNAc; conditions: glycan notation: IUPAC condensed, linker removed; mutation: R125K
# How it was run: as §1
# [12] = tested on: Fuc(a1-2)Gal(b1-4)Fuc(a1-3)]GlcNAc(b1-2)Man(a1-3)[Fuc(a1-2)Gal(b1-4)[Fuc(a1-3)]GlcNAc(b1-2)Man(a1-6)]Man(b1-4)GlcNAc(b1-4)GlcNAc; conditions: glycan notation: IUPAC condensed, linker removed; mutation: R125K
# How it was run: as §1
# [13] = tested on: Fuc(a1-2)Gal(b1-4)GlcNAc(b1-2)Man; conditions: glycan notation: IUPAC condensed, linker removed
# How it was run: as §1
# [14] = tested on: Fuc(a1-2)Gal(b1-4)GlcNAc(b1-3)Gal(b1-4)GlcNAc(b1-3)Gal(b1-4)GlcNAc; conditions: glycan notation: IUPAC condensed, linker removed; mutation: R125K
# How it was run: as §1
# [15] = tested on: Fuc(a1-2)Gal(b1-4)GlcNAc(b1-3)Gal(b1-4)GlcNAc; conditions: glycan notation: IUPAC condensed, linker removed; mutation: R125K
# How it was run: as §1
# [16] = tested on: Fuc(a1-2)Gal(b1-4)GlcNAc(b1-3)[Fuc(a1-3)[Gal(b1-4)]GlcNAc(b1-6)]Gal(b1-4)Glc; conditions: glycan notation: IUPAC condensed, linker removed
# How it was run: as §1
# [17] = tested on: Fuc(a1-2)Gal(b1-4)GlcNAc(b1-6)GalNAc; conditions: glycan notation: IUPAC condensed, linker removed
# How it was run: as §1
# CHI3L1 (Homo sapiens), P36222, sequence (P36222 whole entry): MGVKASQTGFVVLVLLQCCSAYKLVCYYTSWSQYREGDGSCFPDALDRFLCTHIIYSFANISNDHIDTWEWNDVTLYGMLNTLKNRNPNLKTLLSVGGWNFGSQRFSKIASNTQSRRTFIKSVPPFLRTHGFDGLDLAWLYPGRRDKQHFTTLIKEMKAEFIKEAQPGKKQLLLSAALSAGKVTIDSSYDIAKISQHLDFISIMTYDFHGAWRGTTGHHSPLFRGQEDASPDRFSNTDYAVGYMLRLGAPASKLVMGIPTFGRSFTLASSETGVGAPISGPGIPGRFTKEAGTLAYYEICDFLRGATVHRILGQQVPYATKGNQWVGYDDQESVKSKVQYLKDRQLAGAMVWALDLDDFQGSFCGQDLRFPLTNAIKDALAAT
# PILRb (Mus musculus), Q2YSF2, sequence (Q2YSF2 entry or part of it): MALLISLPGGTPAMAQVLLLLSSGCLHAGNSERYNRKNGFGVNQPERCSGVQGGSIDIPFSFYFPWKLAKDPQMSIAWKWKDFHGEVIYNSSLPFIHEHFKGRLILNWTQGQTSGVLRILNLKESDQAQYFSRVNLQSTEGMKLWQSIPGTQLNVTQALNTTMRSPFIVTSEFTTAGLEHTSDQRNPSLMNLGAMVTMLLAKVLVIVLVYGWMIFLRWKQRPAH
# Neurocan (Homo sapiens), O14594, sequence (O14594 other isoform, or with tags, fused parts or gaps): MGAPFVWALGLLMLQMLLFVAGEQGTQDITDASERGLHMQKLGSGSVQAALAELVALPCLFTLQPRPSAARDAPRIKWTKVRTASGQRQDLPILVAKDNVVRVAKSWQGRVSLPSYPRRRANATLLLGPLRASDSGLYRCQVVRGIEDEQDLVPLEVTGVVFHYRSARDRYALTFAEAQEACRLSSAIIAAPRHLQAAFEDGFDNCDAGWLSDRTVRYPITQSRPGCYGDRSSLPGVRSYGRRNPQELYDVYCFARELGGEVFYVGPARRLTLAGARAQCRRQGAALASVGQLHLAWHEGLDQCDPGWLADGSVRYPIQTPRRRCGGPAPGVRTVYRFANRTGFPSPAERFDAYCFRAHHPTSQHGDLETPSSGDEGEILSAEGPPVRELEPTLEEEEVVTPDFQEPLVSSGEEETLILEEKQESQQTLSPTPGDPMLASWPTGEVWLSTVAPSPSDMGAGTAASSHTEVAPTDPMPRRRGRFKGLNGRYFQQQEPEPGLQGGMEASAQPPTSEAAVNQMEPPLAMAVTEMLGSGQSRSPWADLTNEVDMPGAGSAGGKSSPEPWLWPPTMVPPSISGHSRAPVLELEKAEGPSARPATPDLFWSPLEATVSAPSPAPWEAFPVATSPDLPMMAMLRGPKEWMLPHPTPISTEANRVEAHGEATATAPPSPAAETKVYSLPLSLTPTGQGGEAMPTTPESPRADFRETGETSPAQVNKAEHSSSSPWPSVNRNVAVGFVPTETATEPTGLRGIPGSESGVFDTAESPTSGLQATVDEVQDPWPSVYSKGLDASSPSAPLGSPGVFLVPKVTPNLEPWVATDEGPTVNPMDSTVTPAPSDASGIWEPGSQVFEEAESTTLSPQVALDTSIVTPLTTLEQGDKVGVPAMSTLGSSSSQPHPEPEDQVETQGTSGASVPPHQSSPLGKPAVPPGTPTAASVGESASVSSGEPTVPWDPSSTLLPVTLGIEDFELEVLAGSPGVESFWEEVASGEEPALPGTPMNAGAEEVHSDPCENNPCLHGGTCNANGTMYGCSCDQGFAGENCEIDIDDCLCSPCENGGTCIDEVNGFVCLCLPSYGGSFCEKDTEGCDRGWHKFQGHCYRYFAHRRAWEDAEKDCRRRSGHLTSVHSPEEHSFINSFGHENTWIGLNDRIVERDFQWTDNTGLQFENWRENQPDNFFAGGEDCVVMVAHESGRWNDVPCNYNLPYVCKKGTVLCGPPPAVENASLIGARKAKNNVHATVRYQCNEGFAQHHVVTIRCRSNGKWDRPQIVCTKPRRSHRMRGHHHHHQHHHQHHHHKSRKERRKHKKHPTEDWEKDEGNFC
# Regenerating Gene IV (Homo sapiens), Q9BYZ8, sequence (Q9BYZ8 whole entry, looked up): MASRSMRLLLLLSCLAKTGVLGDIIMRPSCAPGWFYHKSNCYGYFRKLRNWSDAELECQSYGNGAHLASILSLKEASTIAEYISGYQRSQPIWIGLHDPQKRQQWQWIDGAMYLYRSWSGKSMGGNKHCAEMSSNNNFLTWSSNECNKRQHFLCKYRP
substance,measurement,setting,value
"PILRb (Mus musculus), Q2YSF2",glycan array binding signal (z-score),Fuc(a1-2)Gal(b1-3)GlcNAc,-0.281
same,glycan array binding signal (z-score),[1],2.44
same,glycan array binding signal (z-score),[2],-0.066
MpAFP RI GFP (Marinomonas primoryensis),glycan array binding signal (z-score),[3],-0.127
same,glycan array binding signal (z-score),[4],-0.303
same,glycan array binding signal (z-score),[5],-0.05
same,glycan array binding signal (z-score),[6],-0.295
same,glycan array binding signal (z-score),[7],1.06
"Neurocan (Homo sapiens), O14594",glycan array binding signal (z-score),[8],0.982
"HARE (Homo sapiens), Q8WWQ8",glycan array binding signal (z-score),Fuc(a1-2)Gal(b1-4)GlcNAc,2.62
"Regenerating Gene IV (Homo sapiens), Q9BYZ8",glycan array binding signal (z-score),Fuc(a1-2)Gal(b1-4)Glc6S,2.53
"CHI3L1 (Homo sapiens), P36222",glycan array binding signal (z-score),[9],0.653
same,glycan array binding signal (z-score),[5],5.09
same,glycan array binding signal (z-score),[10],-0.129
"Siglec-8 (Homo sapiens), Q9NYZ4",glycan array binding signal (z-score),[11],1.44
same,glycan array binding signal (z-score),[12],2.42
same,glycan array binding signal (z-score),[13],-0.065
same,glycan array binding signal (z-score),[14],-0.32
same,glycan array binding signal (z-score),[15],-0.565
same,glycan array binding signal (z-score),[16],-0.102
same,glycan array binding signal (z-score),[17],0.139
same,glycan array binding signal (z-score),Fuc(a1-2)Gal(b1-4)GlcNAc; mutation: R125K,-0.001
